# Measured values published in PubChem BioAssay (NCATS).
# Results filed as inconclusive are left out. Entries that show only a call come without a potency. Activity calls are given as the source filed them. The call rests on the fitted dose curve; in most records, active means well fitted curve in the direction sought with a large enough effect; inconclusive means small, poorly fitted or top-dose-only effect, or another doubt; inactive means no such curve, though single readings can be large; an effect the other way counts as inactive or inconclusive.
# Columns and labels:
# [1] = qHTS to identify inhibitors of the type 1 interferon - major histocompatibility complex class I in skeletal muscle: primary screen against the NCATS Mechanism Interrogation Plate v5.0 (MIPE) Libary (AID 1347411); further: nearly all actives have a fitted effect of over 65% in size; further: potency means the concentration at half of the fitted maximal effect
# In short: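 HLA-B HiBit myoblasts, dexamethasone-free medium + 4 ng/ml IFN-b, 24 h compound, 11-pt 1:3 from 46 uM final. Readout: Nano-Glo HiBiT lytic luminescence after 10 min lysis, RT.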
# [2] = target: Calcium and integrin-binding protein 1 (Homo sapiens) (UniProt Q99828); experiment: Primary qHTS for Identification of Calcium Integrin Binding Protein 1 (CIB1) Competitor (AID 1508620);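 further: GST tagged CIB1 binding a fluorescein labelled alphaIIb integrin peptide tracer; top concentration of the series differs between compounds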
# In short: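 CIB1-GST (1 uM final) and compound incubated 15 min at room temperature before adding FITC-alphaIIb peptide tracer (100 nM final). Competition for binding read by fluorescence polarization (ex 480, em 540) after another 15 min at room temperature.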
# [3] = target: Protein phosphatase 1D (Homo sapiens) (UniProt O15297); experiment: RapidFire Mass Spectrometry qHTS Assay for Modulators of WT P53-Induced Phosphatase 1 (WIP1) (AID 1347424);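 further: amount of dephosphorylated VEPPL-S-QETFS peptide product formed by WIP1; series mostly up to about 63 µM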
# In short: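 RapidFire mass spectrometry measured dephosphorylated peptide after 5 min room-temperature reaction of 2 uM VEPPL-pS-QETFS with 10 nM WIP1 (50 mM Tris-HCl pH 7.5, 30 mM MgCl2, 0.1 mM EGTA, BSA), following 1 hr compound preincubation; 1 uM isotope-labelled product standard.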
# [4] = target: Protein phosphatase 1D (Homo sapiens) (UniProt O15297); experiment: Rhodamine-PBP qHTS Assay for Modulators of WT P53-Induced Phosphatase 1 (WIP1) (AID 1347425)
# In short: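 Steps: enzyme with Rh-PBP sensor and compounds, room-temperature incubation of 1 hr, baseline read, addition of VEPPL-pS-QETFS (10 uM final), kinetic fluorescence reads at 525/598 nm. Activity equals final minus baseline signal.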
# [5] = Validation qHTS assay for inhibitors of Activation Induced Cytidine Deaminase (AID): UDG Counterscreen signal (AID 1347427)
# Source text: Assay Provider (PI) Patricia Gearhart Ph.D.
# National Institute on Aging
# National Institute of Health (NIH), Bethesda, MD
# Assay Provider (PI) Rahul Kohli Ph.D.
# Perelman School of Medicine
# University of Pennsylvania, Philadelphia, PA
# Activation-Induced Deaminase (AID) is a cytosine deaminase which converts cytosine into uracil within stretches of ssDNA. The presence of uracil in DNA initiates a cascade of mutagenic DNA repair to introduce point mutations and DNA double strand breaks. Specific targeting of AID to the immunoglobulin heavy chain loci (Igh) promotes mutagenesis in the antibody variable region for somatic hypermutation (SHM) or switch regions leading to class switch recombination (CSR). […]
# A FRET based analysis of cytosine deamination, was developed to identify potential inhibitors of AID catalytic activity. This screen has two signal output, Read 1 evaluates the AID inhibition response. The second readout (Read 2) evaluates UDG response and is uses as a counterscreen to exclude false positive inhibitors. […]
# 9a; Detection; fluorescence (Read 1: AID); EnVision (PerkinElmer) plate reader, 540 excitation and 590 emission filters
# 9b; Detection; fluorescence (Read 2: UDG); EnVision (PerkinElmer) plate reader, 560 excitation and 665 emission filters […]
# 9a; Fluorescence signal (column label AID) was read using the EnVision plate reader. […]
# [6] = target: Single-stranded DNA cytosine deaminase (Homo sapiens) (UniProt Q9GZX7); experiment: Validation qHTS assay for inhibitors of Activation Induced Cytidine Deaminase (AID): AID signal (AID 1347429)
# Source text: Assay Provider (PI) Patricia Gearhart Ph.D. National Institute on Aging National Institute of Health (NIH), Bethesda, MD Assay Provider (PI) Rahul Kohli Ph.D. Perelman School of Medicine University of Pennsylvania, Philadelphia, PA Activation-Induced Deaminase (AID) is a cytosine deaminase which converts cytosine into uracil within stretches of ssDNA. The presence of uracil in DNA initiates a cascade of mutagenic DNA repair to introduce point mutations and DNA double strand breaks. […] This screen has two signal output, Read 1 evaluates the AID inhibition response. The second readout (Read 2) evaluates UDG response and is uses as a counterscreen to exclude false positive inhibitors. […]
# PROTOCOL TABLE SEQUENCE No. (e.g., 1, 2, 3, etc.); […] […] 250 mM NaOH 7; Time; 15 sec; centrifuge at 1000 rpm 8; Time; 30 min; incubation at room temperature 9a; Detection; fluorescence (Read 1: AID); EnVision (PerkinElmer) plate reader, 540 excitation and 590 emission filters 9b; Detection; fluorescence (Read 2: UDG); EnVision (PerkinElmer) plate reader, 560 excitation and 665 emission filters NOTES (numbers refer to sequence above) 1a; Reagents were dispensed in a medium-binding black solid-bottom Greiner plates (789176F) using a BioRptr liquid dispenser. […] 8; Room temperature incubation 9a; Fluorescence signal (column label AID) was read using the EnVision plate reader. […]
# [7] = target: Calcium and integrin-binding protein 1 (Homo sapiens) (UniProt Q99828); experiment: Validation qHTS for Identification of Calcium Integrin Binding protein 1 (CIB1) Competitor (AID 1508618)
# In short: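 In this qHTS validation, the LOPAC set (up to 114 uM) was tested for blocking CIB1 binding to a fluorescein-tagged alphaIIb peptide, with FP detection at 480/540 nm.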
# [8] = Primary qHTS for small molecule stabilizers of the endoplasmic reticulum resident proteome: Secreted ER Calcium Modulated Protein (SERCaMP) assay (AID 1508630)
# In short: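 The SH-SY5Y reporter protocol was run at 3 concentrations up to 38.3 uM (primary) or 11 concentrations (follow-up): 16 h compound, 100 nM thapsigargin for 4 h, then extracellular luciferase luminescence.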
# [9] = target: Calcium and integrin-binding protein 1 (Homo sapiens) (UniProt Q99828); experiment: Confirmatory qHTS for Identification of Calcium Integrin Binding Protein 1 (CIB1) Competitor (AID 1508617); further: potency means the concentration at half of the fitted maximal effect; nearly all actives have a fitted effect of over 65% in size
# In short: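 Binding competition between test compounds and fluorescent alphaIIb peptide for 1 uM CIB1-GST is monitored by FP at 480/540 nm. Final compound range is up to 114 uM; unlabeled peptide serves as reference competitor.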
# Sequence of Calcium and integrin-binding protein 1 (Homo sapiens) (Q99828 whole entry, looked up): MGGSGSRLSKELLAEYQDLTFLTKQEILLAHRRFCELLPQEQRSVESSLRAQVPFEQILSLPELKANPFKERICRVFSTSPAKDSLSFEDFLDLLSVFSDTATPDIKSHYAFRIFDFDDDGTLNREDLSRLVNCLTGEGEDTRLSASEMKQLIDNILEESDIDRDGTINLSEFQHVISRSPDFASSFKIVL
# Sequence of Protein phosphatase 1D (Homo sapiens) (O15297 whole entry, looked up): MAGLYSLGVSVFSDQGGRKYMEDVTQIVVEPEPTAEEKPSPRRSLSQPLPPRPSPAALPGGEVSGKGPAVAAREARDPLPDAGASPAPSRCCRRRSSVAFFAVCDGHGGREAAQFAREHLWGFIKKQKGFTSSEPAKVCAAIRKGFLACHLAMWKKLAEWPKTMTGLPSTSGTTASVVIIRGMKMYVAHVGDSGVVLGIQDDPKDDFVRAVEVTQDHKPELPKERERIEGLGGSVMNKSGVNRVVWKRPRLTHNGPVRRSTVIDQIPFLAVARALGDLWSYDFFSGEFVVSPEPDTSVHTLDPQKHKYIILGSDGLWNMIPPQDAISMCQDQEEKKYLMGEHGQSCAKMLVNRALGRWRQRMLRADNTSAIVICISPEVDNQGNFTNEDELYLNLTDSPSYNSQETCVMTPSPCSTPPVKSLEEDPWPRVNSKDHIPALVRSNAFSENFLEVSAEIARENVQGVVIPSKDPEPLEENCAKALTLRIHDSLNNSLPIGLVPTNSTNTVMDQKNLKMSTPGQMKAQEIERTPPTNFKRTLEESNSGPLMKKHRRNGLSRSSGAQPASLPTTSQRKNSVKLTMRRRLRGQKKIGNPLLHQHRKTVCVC
# Sequence of Single-stranded DNA cytosine deaminase (Homo sapiens) (Q9GZX7 whole entry, looked up): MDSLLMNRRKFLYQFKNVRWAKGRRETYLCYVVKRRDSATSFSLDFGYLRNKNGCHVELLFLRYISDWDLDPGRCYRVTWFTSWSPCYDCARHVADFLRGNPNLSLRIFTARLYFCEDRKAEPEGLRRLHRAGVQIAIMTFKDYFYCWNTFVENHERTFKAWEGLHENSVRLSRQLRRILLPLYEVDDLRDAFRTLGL
compound,measurement,setting,value
Fc1ccc2[nH]ccc2c1-c1nc(N2CCOCC2)c2sc(CN3CCN(CC4CC4)CC3)cc2n1,Potency,[1],33 µM (active)
same,Potency,[2],inactive
NC(=O)c1cnc(N[C@@H]2CCCC[C@@H]2N)nc1Nc1cccc(-n2nccn2)c1,Potency,[1],13.1 µM (active)
same,Potency,[2],inactive
Cc1cnc(-c2ccccc2C(C)C)nc1NCc1ccc(-n2ccnn2)cc1,Potency,[1],inactive
same,Potency,[2],inactive
COc1ccc(CNc2nc(N(CCO)CCO)nc3c2ncn3C(C)C)cc1,Potency,[1],4.66 µM (active)
same,Potency,[2],inactive
O=C(NC[C@H](O)CN1CCc2ccccc2C1)c1ccnc(NC2CCC2)c1,Potency,[1],inactive
same,Potency,[2],inactive
COc1cc2c(cc1-c1c(C)noc1C)ncc1[nH]c(=O)n(C(C)c3ccccn3)c12 (stereo not given),Potency,[2],inactive
CC(C)(O)/C=C/C(=O)[C@](C)(O)[C@H]1[C@H](O)C[C@@]2(C)[C@@H]3CC=C4[C@@H](C[C@H](O[C@@H]5O[C@H](CO)[C@@H](O)[C@H](O)[C@H]5O)C(=O)C4(C)C)[C@]3(C)C(=O)C[C@]12C,Potency,[2],inactive
COc1cc2ncc(-c3ccccc3)nc2cc1OC,Potency,[2],inactive
Cc1cc(C(=O)Nc2cc(Nc3ccc4c(/C=C/c5ccccn5)n[nH]c4c3)ccc2F)n(C)n1,Potency,[1],29.4 µM (active)
same,Potency,[2],inactive
CN[C@H]1CC[C@@H](c2ccc(Cl)c(Cl)c2)c2ccccc21,Potency,[3],inactive
same,outcome,[4],inactive
same,outcome,[5],inactive
same,outcome,[6],inactive
same,outcome,[7],inactive
same,Potency,[2],inactive
same,outcome,[8],inactive
COc1nc2ccc(Br)cc2cc1[C@@H](c1ccccc1)[C@@](O)(CCN(C)C)c1cccc2ccccc12,Potency,[9],89.1 µM (active)
CC(C)(CNC(=O)c1cccc(-c2noc(C(F)(F)F)n2)c1)c1coc(-c2ccccc2)n1,Potency,[1],inactive
same,Potency,[2],inactive
